Pf Dd2 growth: qHTS Primary assay for Inhibitors of Plasmodium falciparum Dd2 growth in vitro; P. falciparum Dd2 growth, SYBR Green, 72 h; 120,000 compounds, 4.3% hits; Potency, µM (series often up to 28.9 µM), usual class: inhibitors; active means well fitted inhibition curve with a large enough effect; further: nearly all actives have a fitted effect of over 65% in size
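Readout: SYBR Green fluorescence, 485 nm excitation, 535 nm emission, after ~16 h lysis at 37C. Before that, Dd2-infected red cells (2.5% hematocrit) grew 72 h with compound, 29 uM top final concentration.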
Of the large screens only hits and unclear results are named; the others gave an inactive call. This is one part of a sample in which hits are shown more often than they occur.

COc1ccc(C(=O)N2CCC(Cc3nncn3Cc3ccccc3)C2)cc1 (stereo not drawn)	none
Cc1ccccc1-n1nc(C)c(CCC(=O)NCC2CC2)c1Oc1ccccc1	none
CCc1cccc(-n2c(=O)c3cccnc3n2CC(=O)Nc2c(C)cc(C)cc2C)c1	none
Cc1ccc(C)c(CN2CCn3nnc(-c4nc(-c5ccsc5)no4)c3C2=O)c1	none
O=C(c1ccc(=O)[nH]n1)N1CCCC(c2ccn[nH]2)C1 (stereo not drawn)	none
O=C(c1ccccc1)N1CCC(Oc2ccccc2)C1 (stereo not drawn)	none
CC(C)(C)OC(=O)N1CCC(c2c(C(=O)NCc3ccccc3)cnn2-c2cccc(F)c2)CC1	Pf Dd2 growth 10µM
CCOC(=O)c1c(C)n(-c2ccccc2)c2ccc(OC(=O)c3ccccc3)cc12	Pf Dd2 growth 2.82µM
CCOc1ccc(OCC)c(NC(=O)C2CCCN(S(=O)(=O)c3ccc(C)cc3)C2)c1 (stereo not drawn)	none
Cc1ccc(Nc2c3c(nc4nncn24)CCC3)cc1C	Pf Dd2 growth 10µM
O=C(O)CC1COCCN1Cc1ccsc1 (stereo not drawn)	none
COc1ccc(N2CCN(S(=O)(=O)c3cc(Br)cc4c3N(C(=O)C3CC3)CC4)CC2)cc1	none
COCCN1C(=O)c2ccccc2C(C(=O)Nc2cc(OC)cc(OC)c2)C12CCCC2 (stereo not drawn)	Pf Dd2 growth 11.2µM
Cn1nccc1C(=O)N1CC(CNC(=O)c2ccccc2)C2(C1)CN(c1ccccc1)C2 (stereo not drawn)	Pf Dd2 growth 12.6µM
Cc1ccc(CNC(=O)c2c(Nc3c(C)cccc3C)sc(C(=O)c3ccccc3)c2N)cc1	none
Cc1cc(N2CCN(C)CC2)nc2ccc(NC(=O)Nc3cccc(Cl)c3)cc12	Pf Dd2 growth 1µM
c1cc2c(cc1N1CCC(N[C@H]3C[C@@H]4OCC[C@H]34)CC1)CCC2	none
COC(=O)C1=CN(CC(=O)Nc2c(C)cccc2C)S(=O)(=O)N=C1C	none
COCC(=O)N1CCN(C(=O)c2cccc(F)c2)C[C@H]1C(=O)OC	none
O=C([C@@H]1C[C@H](Oc2ccccc2)CN1C(=O)C1(c2ccccc2)CC1)N1CCCC1	Pf Dd2 growth 1.8µM
COc1ccccc1CN[C@H]1CC(C)(C)[C@@H]2C[C@@](C)(O)CC[C@]12CCC(=O)N1CCOCC1	none
COC(=O)c1cc2sccc2n1Cc1ccc(F)cc1	none
COc1ccc(C(=O)N2CCC[C@H](n3c(=O)n(CC4CC4)c4cccnc43)C2)cc1F	Pf Dd2 growth 12.6µM
COCCN1C(=O)c2ccccc2C(C(=O)NCCc2ccc(F)cc2)C12CCCC2 (stereo not drawn)	none
CCOC(=O)c1sc2ccccc2c1S(=O)(=O)Nc1cccc(C(F)(F)F)c1	none
CCc1nn2c(=O)cc(COC(=O)C(c3ccccc3)c3ccccc3)nc2s1	none
COc1ccccc1C(=O)Nc1ccc2ncnc(N3CCCCC3)c2c1	none
CCc1nc2c(c(-c3ccc(Cl)cc3)n1)CCN(Cc1ccc(F)cc1)CC2	none
CN(Cc1ccon1)Cc1cc2n(n1)CCN(C(=O)c1ncoc1C1CC1)C2	none
O=C1NCCCCCN(C(=O)c2ccncc2)[C@H]2CCC[C@@H]12	none
O=C(Cc1ccccc1)NCC1CN(C(=O)Cc2cccc(Oc3ccccc3)c2)CC12CN(c1ccccc1)C2 (stereo not drawn)	none
CCOCC(=O)N1CCC(N2CC(OCC3CC3)C23CCCCC3)CC1 (stereo not drawn)	Pf Dd2 growth 5µM
O=C(NC1CCN(c2cc(-c3ccc(F)cc3)[nH]n2)C1)c1ccccc1 (stereo not drawn)	none
CCOc1ccc(C(=O)Nc2ccc(NC(=O)c3ccccc3)cc2)cc1Br	none
COc1ccc(C(=O)N2CCC(N3CC4CC(C3)[C@H]3CCCC(=O)N3C4)CC2)cc1F (stereo partly drawn)	none
CN1CCOc2c(C(=O)NCc3cnn(C)c3)cc(-c3ccccc3)cc21	none
CC(C)(C)CC(=O)N1CCN2C(=O)c3cc(-c4ccc(Cl)cc4)ccc3NC(=O)[C@H]2C1	none
COc1ccc(C(=O)NC2CCN(c3cn[nH]c(=O)c3)CC2)cc1	none
CC(=O)N1CCC2(C1)C(=O)N(CCc1ccccc1)c1ccccc12 (stereo not drawn)	none
CCOCCn1nc(C)cc1-c1nc(-c2ccc(C)nn2)no1	none
Cc1cc2cc(C(=O)N3CCC4(CC3)C(=O)N(C)c3ccccc34)ccc2o1	none
CCc1ccc2c(c1)NC(c1cccs1)=NC(c1ccc(F)cc1)=N2	none
O=C1c2c(nc(COc3ccc(F)cc3F)n2Cc2ccccc2)NCCN1CC1CC1	none
Cn1nc(C2CCN(C(=O)c3ccccc3F)CC2)[nH]c1=O	none
COc1ccc(CCNC(=O)CCc2c(C)nc3cc(-c4cccc(F)c4)nn3c2C)cc1OC	none
CCOc1ccc(C(=O)Nc2ccc3nc(SCCOc4ccccc4)sc3c2)cc1	none
Cc1cnc(C(=O)NC2C[C@H]3CC[C@@H](C2)N3C(=O)c2ccc(Br)o2)cn1 (stereo partly drawn)	none
COCCCn1c(C)cnc1C1CCN(C(=O)COc2ccccc2)C1 (stereo not drawn)	none
CCC1(C(=O)NCc2ccc(F)cc2)CCCCC(=O)N1 (stereo not drawn)	none
COc1ccccc1-c1cc2nc(C)c(CCC(=O)NCCc3ccc(SC)cc3)c(C)n2n1	Pf Dd2 growth 12.6µM
Cc1cccc(C(=O)N2C(C(=O)NCc3ccccc3)COC23CCN(C(=O)CC(C)(C)C)CC3)c1 (stereo not drawn)	Pf Dd2 growth 7.9µM
CCc1ccc(CNCc2c(C(=O)O)n(Cc3ccc(C)cc3)c3cc(C)ccc23)cc1	Pf Dd2 growth 5µM
Cc1cccc(C)c1-n1ncc(C(=O)Nc2ccc3c(c2)OCO3)c1C1CCN(C(=O)OC(C)(C)C)CC1	none
COc1cc(OC)cc(C(=O)N2CCC(n3cc(-c4nc(-c5ccccc5)no4)nn3)C2)c1 (stereo not drawn)	none
CC(C)NC(=O)CC[C@@H]1CNC(=O)[C@@H]2C[C@H](NCc3ccc(N(C)C)cc3)CN12	none
Cc1ccc(-c2cc3c(=O)n(CCNC(=O)Cc4c[nH]c5ccccc45)ccn3n2)c(C)c1	Pf Dd2 growth 10µM
O=C1NCc2ccccc2CC12CCCN2Cc1ccc(O)cc1 (stereo not drawn)	none
CN(Cc1ccccc1)C(=O)CC1CCN(C(=O)CC2CCCC2)C1 (stereo not drawn)	none
Cc1ccc(Nc2sc(C(=O)c3ccccc3)c(N)c2C(=O)NC(C)C)cc1	none
O=C1[C@@H]2C[C@@H](CN2C(=O)c2ccno2)Oc2ccccc2N1CC1CC1	none
O=C1Nc2ccccc2CC12CCN(Cc1cccnc1)CC2	none
CC1CCN(C(=O)c2ccccc2OCC2CCCNC2)CC1 (stereo not drawn)	none
CCOc1ccc(CN2C[C@@H](COC)[C@H](C(=O)N(C)C)C2)cc1	none
CCOC(=O)C1(Cc2cccc(C(F)(F)F)c2)CCN(Cc2ccc(COC)o2)CC1	Pf Dd2 growth 8.9µM
CCCCc1ncc(CN2CCCC(c3cccc(C(=O)O)c3)C2)[nH]1 (stereo not drawn)	none
O=C(C1CCCCC1)N1CC(c2nnc(-c3ccncc3)o2)C2(CCOCC2)C1 (stereo not drawn)	none
O=C(NCc1cc(-c2ccccn2)no1)[C@H]1CNC[C@@H](C(=O)N2CCOCC2)C1	none
COc1ccc(C(=O)N2CCC(Cc3nc(-c4ccccc4)no3)CC2)cc1F	none
COCCC(=O)NC1CCN(c2cnn(CC3CC3)c(=O)c2)CC1	none
CNc1cc(C2CC(NS(=O)(=O)c3cc(C)sc3C)C2)nc(N)n1 (stereo not drawn)	Pf Dd2 growth 8.9µM
COc1ccc(C(=O)NC2CCN(c3cnn(C)c(=O)c3)CC2)cc1	none
COc1ccc2[nH]c(C(=O)N3C[C@@H](Oc4ccccc4)C[C@H]3C(=O)N3CCOCC3)cc2c1	none

Assay outcomes from PubChem BioAssay.
